In paper PMC7862700, “An all-to-all approach to the identification of sequence-specific readers for epigenetic DNA modifications on cytosine”:

How the values were obtained:
Assay in all cases: DAPPL (digital affinity profiling via proximity ligation, sequencing); 10 mM Tris-HCl pH 7.5, 50 mM NaCl, 1 mM DTT, 4% glycerol, room temperature, 30 min; GST-TFs on glutathione beads, 16-mer random dsDNA library, 0.1% formaldehyde crosslink after washing; high values mean tight binding
FLI1 = biological target: T1, FLI1 (Homo sapiens, UniProt Q01543 1-452); settings: protein: recombinant; tags: N-terminal GST; dsDNA, one strand shown
T1 sequence: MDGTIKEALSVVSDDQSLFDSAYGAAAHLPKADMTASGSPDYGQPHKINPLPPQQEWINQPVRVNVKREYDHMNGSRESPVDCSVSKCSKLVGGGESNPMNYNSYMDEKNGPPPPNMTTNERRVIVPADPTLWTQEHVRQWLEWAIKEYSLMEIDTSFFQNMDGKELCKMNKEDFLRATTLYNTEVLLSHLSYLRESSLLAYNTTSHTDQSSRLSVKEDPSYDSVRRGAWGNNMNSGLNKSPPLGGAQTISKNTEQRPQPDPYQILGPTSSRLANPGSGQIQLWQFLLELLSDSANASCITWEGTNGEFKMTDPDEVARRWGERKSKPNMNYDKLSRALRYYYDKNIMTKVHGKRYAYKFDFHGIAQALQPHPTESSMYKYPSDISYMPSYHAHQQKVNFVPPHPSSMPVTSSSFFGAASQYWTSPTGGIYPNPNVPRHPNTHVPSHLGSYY
Outline: (§1)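 A tag-only sample was pooled with DNA-barcoded human transcription factors that had been expressed in yeast as GST fusions and captured on glutathione beads. The pools were incubated for 30 min at room temperature with 200 nmole of a random double-stranded 16-mer DNA library in Tris/NaCl/DTT/glycerol buffer, then washed, crosslinked with 0.1% formaldehyde, proximity-ligated (BsaI/T4 ligase, 1 h, 37 °C), PCR-amplified and sequenced on an Illumina NextSeq500. Binding signal is each hexamer's read frequency for a factor divided by its frequency for the tag-only sample.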

ELK1 = biological target: T2, ELK1 (Homo sapiens, UniProt P19419 1-428); settings: protein: recombinant; tags: N-terminal GST; dsDNA, one strand shown
T2 sequence: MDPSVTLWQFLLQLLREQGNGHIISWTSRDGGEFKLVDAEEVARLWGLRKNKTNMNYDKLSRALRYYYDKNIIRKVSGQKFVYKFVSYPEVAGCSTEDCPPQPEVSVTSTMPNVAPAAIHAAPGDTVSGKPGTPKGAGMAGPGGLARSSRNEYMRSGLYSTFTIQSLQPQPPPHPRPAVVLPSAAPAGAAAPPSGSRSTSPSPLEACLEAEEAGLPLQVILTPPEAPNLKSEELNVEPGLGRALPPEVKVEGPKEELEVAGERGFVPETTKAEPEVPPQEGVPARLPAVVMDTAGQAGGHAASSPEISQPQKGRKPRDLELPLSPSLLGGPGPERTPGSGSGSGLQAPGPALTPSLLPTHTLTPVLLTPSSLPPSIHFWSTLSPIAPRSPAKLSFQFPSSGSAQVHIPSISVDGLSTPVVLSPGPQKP
Outline: as §1

GABPA = biological target: T3, GABPA (Homo sapiens, UniProt Q06546 1-454); settings: protein: recombinant; tags: N-terminal GST; dsDNA, one strand shown
T3 sequence: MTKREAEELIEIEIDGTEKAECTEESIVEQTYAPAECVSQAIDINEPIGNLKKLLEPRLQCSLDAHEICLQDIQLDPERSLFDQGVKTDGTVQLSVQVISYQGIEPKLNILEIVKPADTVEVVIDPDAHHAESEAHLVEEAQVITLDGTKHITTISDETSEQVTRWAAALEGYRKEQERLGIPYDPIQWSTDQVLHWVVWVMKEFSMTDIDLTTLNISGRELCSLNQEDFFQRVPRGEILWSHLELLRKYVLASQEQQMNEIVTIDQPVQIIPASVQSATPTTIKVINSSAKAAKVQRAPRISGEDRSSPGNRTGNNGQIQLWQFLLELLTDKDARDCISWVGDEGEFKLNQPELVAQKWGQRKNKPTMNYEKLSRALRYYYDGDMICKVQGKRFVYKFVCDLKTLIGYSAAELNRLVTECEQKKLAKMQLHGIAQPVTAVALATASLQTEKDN
Outline: as §1

ERG = biological target: T4, ERG (Homo sapiens, UniProt P11308 1-479); settings: protein: recombinant; tags: N-terminal GST; dsDNA, one strand shown
T4 sequence: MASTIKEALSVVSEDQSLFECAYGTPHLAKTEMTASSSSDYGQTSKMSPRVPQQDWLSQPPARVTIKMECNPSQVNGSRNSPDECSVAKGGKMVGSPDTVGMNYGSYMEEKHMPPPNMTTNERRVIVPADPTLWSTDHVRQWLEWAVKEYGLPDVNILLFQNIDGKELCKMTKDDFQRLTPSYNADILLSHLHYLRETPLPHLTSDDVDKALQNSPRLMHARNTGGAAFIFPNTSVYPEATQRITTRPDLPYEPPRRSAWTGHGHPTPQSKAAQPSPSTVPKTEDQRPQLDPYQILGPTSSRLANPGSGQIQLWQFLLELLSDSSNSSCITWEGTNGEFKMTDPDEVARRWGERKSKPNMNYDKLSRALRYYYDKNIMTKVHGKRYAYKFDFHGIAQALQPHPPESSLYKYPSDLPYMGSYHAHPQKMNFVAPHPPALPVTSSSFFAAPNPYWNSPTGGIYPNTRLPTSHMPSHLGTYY
Outline: as §1

ELF1 = ELF1 (Homo sapiens, UniProt P32519 1-619); settings: protein: recombinant; tags: N-terminal GST; dsDNA, one strand shown
Outline: as §1

EHF = biological target: T5, EHF (Homo sapiens, UniProt Q9NZC4 1-300); settings: protein: recombinant; tags: N-terminal GST; dsDNA, one strand shown
T5 sequence: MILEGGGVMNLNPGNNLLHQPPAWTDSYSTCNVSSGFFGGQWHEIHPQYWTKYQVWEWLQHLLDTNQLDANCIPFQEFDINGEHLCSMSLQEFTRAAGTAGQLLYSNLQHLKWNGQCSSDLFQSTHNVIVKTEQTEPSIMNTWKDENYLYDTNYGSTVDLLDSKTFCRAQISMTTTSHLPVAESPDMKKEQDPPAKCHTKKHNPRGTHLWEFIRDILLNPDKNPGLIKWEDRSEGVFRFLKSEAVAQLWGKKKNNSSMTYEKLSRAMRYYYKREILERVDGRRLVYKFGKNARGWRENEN
Outline: as §1

SPI1 = SPI1 (Homo sapiens, UniProt P17947 1-270); settings: protein: recombinant; tags: N-terminal GST; dsDNA, one strand shown
Outline: as §1

SPIB = SPIB (Homo sapiens, UniProt Q01892 1-262); settings: protein: recombinant; tags: N-terminal GST; dsDNA, one strand shown
Outline: as §1

ELK3 = biological target: T6, ELK3 (Homo sapiens, UniProt P41970 1-407); settings: protein: recombinant; tags: N-terminal GST; dsDNA, one strand shown
T6 sequence: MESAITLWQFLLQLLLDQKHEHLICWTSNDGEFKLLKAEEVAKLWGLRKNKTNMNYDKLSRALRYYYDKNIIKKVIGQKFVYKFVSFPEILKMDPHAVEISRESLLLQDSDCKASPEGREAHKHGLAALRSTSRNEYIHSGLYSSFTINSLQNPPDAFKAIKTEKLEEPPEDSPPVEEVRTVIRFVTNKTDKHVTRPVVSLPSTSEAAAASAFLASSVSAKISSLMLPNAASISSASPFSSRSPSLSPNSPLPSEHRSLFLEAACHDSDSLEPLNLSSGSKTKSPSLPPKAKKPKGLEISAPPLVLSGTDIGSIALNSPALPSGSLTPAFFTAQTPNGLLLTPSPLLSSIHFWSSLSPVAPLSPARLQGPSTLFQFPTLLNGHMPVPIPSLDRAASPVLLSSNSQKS
Outline: as §1

FEV = biological target: T7, FEV (Homo sapiens, UniProt Q99581 1-238); settings: protein: recombinant; tags: N-terminal GST; dsDNA, one strand shown
T7 sequence: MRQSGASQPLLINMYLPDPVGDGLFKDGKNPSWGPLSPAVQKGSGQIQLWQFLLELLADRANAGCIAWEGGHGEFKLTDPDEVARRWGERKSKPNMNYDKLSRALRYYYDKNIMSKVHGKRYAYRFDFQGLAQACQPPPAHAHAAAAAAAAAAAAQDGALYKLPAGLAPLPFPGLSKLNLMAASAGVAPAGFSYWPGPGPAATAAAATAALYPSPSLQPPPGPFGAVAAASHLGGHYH
Outline: as §1

ETV5 = ETV5 (Homo sapiens, UniProt P41161 1-510); settings: protein: recombinant; tags: N-terminal GST; dsDNA, one strand shown
Outline: as §1

HSF1 = HSF1 (Homo sapiens, UniProt Q00613 1-529); settings: protein: recombinant; tags: N-terminal GST; chain copies: 3; dsDNA, one strand shown
Outline: as §1

SPIC = biological target: T8, SPIC (Homo sapiens, UniProt Q8N5J4 1-248); settings: protein: recombinant; tags: N-terminal GST; dsDNA, one strand shown
T8 sequence: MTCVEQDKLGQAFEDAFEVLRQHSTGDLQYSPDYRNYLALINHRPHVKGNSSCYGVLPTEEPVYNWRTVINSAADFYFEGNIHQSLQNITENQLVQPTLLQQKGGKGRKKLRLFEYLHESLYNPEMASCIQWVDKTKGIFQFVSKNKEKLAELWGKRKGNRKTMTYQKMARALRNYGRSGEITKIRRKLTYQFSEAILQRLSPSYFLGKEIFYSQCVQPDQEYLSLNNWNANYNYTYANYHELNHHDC
Outline: as §1

ELF4 = ELF4 (Homo sapiens, UniProt Q99607 1-663); settings: protein: recombinant; tags: N-terminal GST; dsDNA, one strand shown
Outline: as §1

ELK4 = biological target: T9, ELK4 (Homo sapiens, UniProt P28324-2 1-405); settings: protein: recombinant; tags: N-terminal GST; dsDNA, one strand shown
T9 sequence: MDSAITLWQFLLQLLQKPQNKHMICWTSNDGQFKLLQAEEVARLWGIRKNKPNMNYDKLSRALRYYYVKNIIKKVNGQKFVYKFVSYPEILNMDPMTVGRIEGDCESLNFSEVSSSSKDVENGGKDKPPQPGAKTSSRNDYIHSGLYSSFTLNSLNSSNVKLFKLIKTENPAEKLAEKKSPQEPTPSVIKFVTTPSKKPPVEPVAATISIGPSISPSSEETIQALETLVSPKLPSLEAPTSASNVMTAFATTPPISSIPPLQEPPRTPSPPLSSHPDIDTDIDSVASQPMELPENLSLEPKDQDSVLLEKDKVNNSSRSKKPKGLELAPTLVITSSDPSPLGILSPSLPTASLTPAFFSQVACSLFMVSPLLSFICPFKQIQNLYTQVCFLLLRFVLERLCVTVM
Outline: as §1

ETV2 = biological target: T10, ETV2 (Homo sapiens, UniProt O00321 1-342); settings: protein: recombinant; tags: N-terminal GST; dsDNA, one strand shown
T10 sequence: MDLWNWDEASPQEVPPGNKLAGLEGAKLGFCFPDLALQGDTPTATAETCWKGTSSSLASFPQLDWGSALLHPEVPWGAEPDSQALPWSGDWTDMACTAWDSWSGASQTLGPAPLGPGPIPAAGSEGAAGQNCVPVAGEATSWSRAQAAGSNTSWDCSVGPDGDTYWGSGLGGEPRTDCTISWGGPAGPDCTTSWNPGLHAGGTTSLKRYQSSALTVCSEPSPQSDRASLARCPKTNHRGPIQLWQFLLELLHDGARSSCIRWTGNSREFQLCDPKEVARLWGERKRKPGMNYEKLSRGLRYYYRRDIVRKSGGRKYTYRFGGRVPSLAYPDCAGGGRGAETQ
Outline: as §1

ELF3 = biological target: T11, ELF3 (Homo sapiens, UniProt P78545 1-371); settings: protein: recombinant; tags: N-terminal GST; dsDNA, one strand shown
T11 sequence: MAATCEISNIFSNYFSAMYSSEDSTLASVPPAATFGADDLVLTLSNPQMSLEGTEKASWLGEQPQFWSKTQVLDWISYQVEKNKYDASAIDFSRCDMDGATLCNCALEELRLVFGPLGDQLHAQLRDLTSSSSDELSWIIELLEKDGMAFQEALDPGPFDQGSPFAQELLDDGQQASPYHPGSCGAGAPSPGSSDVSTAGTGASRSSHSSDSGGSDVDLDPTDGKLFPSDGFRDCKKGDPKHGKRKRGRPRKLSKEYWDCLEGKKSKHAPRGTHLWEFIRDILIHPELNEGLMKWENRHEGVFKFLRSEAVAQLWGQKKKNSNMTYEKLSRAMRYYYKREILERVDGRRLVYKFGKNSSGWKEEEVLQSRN
Outline: as §1

CRX = CRX (Homo sapiens, UniProt O43186 1-299); settings: protein: recombinant; tags: N-terminal GST; dsDNA, one strand shown
Outline: as §1

ETV1 = ETV1 (Homo sapiens, UniProt P50549 1-477); settings: protein: recombinant; tags: N-terminal GST; dsDNA, one strand shown
Outline: as §1

Chain of ETV1 (P50549 whole entry): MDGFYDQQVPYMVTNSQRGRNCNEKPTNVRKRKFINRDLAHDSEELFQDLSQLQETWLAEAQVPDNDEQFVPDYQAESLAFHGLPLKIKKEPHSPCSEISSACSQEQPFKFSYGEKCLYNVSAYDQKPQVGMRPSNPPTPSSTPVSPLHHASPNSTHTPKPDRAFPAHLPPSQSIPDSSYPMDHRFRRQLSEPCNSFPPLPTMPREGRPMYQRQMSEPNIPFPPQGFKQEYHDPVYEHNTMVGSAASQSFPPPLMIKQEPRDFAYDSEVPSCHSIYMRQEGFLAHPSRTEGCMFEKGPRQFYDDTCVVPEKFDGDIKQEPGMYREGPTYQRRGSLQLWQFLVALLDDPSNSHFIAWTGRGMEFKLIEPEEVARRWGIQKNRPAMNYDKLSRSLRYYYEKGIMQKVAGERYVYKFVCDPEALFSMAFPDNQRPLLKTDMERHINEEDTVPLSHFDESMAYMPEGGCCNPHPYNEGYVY
Chain of SPIB (Q01892 whole entry): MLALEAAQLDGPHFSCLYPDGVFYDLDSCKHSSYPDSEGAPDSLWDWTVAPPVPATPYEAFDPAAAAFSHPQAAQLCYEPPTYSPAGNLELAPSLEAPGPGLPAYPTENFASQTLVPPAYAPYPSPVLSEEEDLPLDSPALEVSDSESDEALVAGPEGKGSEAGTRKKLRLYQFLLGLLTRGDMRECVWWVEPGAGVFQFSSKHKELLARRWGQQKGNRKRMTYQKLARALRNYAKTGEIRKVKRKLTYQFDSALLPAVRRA
Chain of HSF1 (Q00613 whole entry): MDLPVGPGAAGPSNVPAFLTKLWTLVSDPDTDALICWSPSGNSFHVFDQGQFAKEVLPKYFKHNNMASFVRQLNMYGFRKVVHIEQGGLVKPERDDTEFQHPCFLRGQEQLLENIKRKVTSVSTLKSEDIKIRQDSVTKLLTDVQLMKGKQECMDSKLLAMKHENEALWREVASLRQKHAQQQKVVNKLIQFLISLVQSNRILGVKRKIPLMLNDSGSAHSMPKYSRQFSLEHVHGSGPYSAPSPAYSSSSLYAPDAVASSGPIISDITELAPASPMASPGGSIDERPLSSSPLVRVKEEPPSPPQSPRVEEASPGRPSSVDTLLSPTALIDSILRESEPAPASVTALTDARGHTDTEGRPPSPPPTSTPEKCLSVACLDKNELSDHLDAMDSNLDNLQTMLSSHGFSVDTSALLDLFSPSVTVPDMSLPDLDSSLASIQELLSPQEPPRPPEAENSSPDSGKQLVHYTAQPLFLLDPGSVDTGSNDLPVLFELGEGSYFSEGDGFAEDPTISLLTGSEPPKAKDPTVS
Chain of ETV5 (P41161 whole entry): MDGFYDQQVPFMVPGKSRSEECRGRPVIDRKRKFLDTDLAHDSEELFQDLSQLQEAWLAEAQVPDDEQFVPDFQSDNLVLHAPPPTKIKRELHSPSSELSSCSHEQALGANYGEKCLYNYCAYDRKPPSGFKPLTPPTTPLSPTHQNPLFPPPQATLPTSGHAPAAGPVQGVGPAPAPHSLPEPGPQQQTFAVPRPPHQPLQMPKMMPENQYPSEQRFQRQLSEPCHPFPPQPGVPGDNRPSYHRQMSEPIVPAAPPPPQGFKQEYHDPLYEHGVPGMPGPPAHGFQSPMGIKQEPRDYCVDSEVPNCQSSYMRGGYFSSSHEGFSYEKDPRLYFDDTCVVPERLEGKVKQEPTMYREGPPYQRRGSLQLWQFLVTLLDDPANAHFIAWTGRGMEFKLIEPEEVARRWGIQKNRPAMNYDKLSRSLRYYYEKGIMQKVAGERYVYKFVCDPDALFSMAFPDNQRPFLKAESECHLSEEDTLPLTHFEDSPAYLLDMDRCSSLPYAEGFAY
Chain of ELF1 (P32519 whole entry): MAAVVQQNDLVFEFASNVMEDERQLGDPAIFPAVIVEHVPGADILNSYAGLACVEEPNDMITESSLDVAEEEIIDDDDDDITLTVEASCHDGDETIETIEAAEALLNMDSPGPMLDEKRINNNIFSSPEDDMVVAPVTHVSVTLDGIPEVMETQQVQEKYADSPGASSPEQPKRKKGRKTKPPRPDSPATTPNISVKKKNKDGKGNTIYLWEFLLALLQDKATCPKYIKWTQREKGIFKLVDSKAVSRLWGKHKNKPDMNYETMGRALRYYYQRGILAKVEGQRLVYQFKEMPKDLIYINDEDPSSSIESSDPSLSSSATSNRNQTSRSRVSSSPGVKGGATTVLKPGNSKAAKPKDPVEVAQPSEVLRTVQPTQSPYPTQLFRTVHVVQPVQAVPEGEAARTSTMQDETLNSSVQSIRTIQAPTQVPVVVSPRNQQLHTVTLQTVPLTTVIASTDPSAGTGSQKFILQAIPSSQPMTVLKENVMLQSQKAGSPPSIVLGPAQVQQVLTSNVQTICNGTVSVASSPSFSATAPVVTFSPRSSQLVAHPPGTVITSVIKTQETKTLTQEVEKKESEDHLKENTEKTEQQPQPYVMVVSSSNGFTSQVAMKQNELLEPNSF
Chain of ELF4 (Q99607 whole entry): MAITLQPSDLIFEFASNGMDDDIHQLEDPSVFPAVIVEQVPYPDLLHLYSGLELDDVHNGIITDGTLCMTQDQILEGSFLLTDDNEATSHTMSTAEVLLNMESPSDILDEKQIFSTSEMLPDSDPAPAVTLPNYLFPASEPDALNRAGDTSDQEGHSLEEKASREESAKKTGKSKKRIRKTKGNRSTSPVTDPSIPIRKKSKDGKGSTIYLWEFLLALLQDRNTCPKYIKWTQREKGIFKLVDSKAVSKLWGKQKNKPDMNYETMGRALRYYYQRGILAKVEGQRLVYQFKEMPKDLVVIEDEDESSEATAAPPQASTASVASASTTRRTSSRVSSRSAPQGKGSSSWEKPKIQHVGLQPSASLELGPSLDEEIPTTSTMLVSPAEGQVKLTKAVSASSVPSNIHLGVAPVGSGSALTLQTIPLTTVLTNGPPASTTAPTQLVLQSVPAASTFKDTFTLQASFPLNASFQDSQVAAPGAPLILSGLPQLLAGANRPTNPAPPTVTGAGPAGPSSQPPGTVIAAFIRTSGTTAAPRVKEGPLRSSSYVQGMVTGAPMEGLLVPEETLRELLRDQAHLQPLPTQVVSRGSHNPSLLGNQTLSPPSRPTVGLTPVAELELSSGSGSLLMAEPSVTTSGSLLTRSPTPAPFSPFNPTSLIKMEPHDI
Chain of CRX (O43186 whole entry): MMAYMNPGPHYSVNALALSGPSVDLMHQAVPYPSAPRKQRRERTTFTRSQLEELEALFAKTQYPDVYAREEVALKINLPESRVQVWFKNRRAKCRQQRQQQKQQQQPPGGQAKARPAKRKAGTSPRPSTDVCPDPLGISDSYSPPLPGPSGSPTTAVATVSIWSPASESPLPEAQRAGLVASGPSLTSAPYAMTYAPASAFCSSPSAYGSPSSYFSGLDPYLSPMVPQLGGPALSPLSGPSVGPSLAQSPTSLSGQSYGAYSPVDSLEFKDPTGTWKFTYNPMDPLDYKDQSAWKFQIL

ACTAAA
binding signal (FLI1): 1.26 fold enrichment (6-mer frequency, TF over GST control)
binding signal (ELK1): 1.22 fold enrichment (6-mer frequency, TF over GST control)
binding signal (GABPA): 1.34 fold enrichment (6-mer frequency, TF over GST control)
binding signal (ERG): 1.3 fold enrichment (6-mer frequency, TF over GST control)
binding signal (ELF1): 1.32 fold enrichment (6-mer frequency, TF over GST control)
binding signal (EHF): 1.21 fold enrichment (6-mer frequency, TF over GST control)
binding signal (SPI1): 1.32 fold enrichment (6-mer frequency, TF over GST control)
binding signal (SPIB): 1.28 fold enrichment (6-mer frequency, TF over GST control)
binding signal (ELK3): 1.34 fold enrichment (6-mer frequency, TF over GST control)
binding signal (FEV): 1.24 fold enrichment (6-mer frequency, TF over GST control)
binding signal (ETV5): 1.24 fold enrichment (6-mer frequency, TF over GST control)
binding signal (HSF1): 1.37 fold enrichment (6-mer frequency, TF over GST control)
binding signal (SPIC): 1.14 fold enrichment (6-mer frequency, TF over GST control)
binding signal (ELF4): 1.31 fold enrichment (6-mer frequency, TF over GST control)
binding signal (ELK4): 1.4 fold enrichment (6-mer frequency, TF over GST control)
binding signal (ETV2): 1.24 fold enrichment (6-mer frequency, TF over GST control)
binding signal (ELF3): 1.33 fold enrichment (6-mer frequency, TF over GST control)
binding signal (CRX): 1.6 fold enrichment (6-mer frequency, TF over GST control)
binding signal (ETV1): 1.31 fold enrichment (6-mer frequency, TF over GST control)
